Results reported in PubChem BioAssay (NCATS).
Where “and” joins values, the source holds several entries; their conditions need not be identical. Identical values can stand only once. Results filed as inconclusive are left out. Calls of active or inactive are those of the source. Unless noted, calls follow the shape of the dose curve; as a rule, active = well fitted curve in the direction sought with a large enough effect; inconclusive = small, poorly fitted or top-dose-only effect, or another doubt; inactive = no such curve, though single readings can be large; an effect the other way counts as inactive or inconclusive.

What was measured:
[1] = Cytometric Cell-Based qHTS for Inhibitors of the mTORC1 Signaling Pathway in MEF (Tsc2-/-, p53-/-) Cells (AID 2660); details: mTORC1 pathway cytometry; series mostly up to 38.3 µM;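 also: Tsc2 and p53 null MEFs carrying empty vector with compound for 24 h; percent of cells above a phospho-rpS6 to PI ratio cutoff in each well; plate controls were DMSO for no effect and rapamycin for full effect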
Summary of the method: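 Percent of cells positive for normalized phospho-S6 staining is reported, with the cutoff set from rapamycin (7.5 nM) versus DMSO wells. Tsc2-/-, p53-/- MEFs received compound for 24 hrs.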

[2] = High Content Imaging Cell-Based qHTS for Inhibitors of the mTORC1 Signaling Pathway in MEF (Tsc2-/-, p53-/-) Cells (AID 2666); details: series mostly up to 38.3 µM;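 also: percent of cells scored positive for phospho-rpS6 Ser235/236 immunostaining by imaging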
Summary of the method: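 MEF Tsc2-/- p53-/- (empty vector), DMEM/10% FBS; cpd 24 h 37 °C; PFA fix, Alexa-488 p-rpS6 S235/236 Ab, Hoechst; imaged; rapamycin-defined inhibition; % positive cells/well.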

[3] = High Content Imaging Cell-Based qHTS for Inhibitors of the mTORC1 Signaling Pathway in MEF Cells (AID 2667); details: series mostly up to 38.3 µM; also: potency is read from the fitted curve at half-maximal effect;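 as to activity change, negative = inhibition: Tsc2-/- p53-/- MEFs stably re-expressing wild-type Tsc2 exposed 24 h; plate controls were DMSO wells for no effect and rapamycin control wells for full effect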
Summary of the method: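 Read-out is the share of phospho-rpS6-positive cells per well, from Hoechst-normalized Alexa-488 Ser235/236 staining imaged on IN Cell. Cells: WT Tsc2-expressing Tsc2-/-, p53-/- MEFs exposed to compound for 24 hrs.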

[4] = qHTS Assay for Lipid Storage Modulators (AID 1519; calls by dose curve; as to activity change, negative = inhibition: % is scaled to controls: 0 for no effect and ±100 for the full control effect); details: Drosophila S3 cells, BODIPY lipid droplet/cell ratio, laser cytometry, cells loaded with oleic acid; for activity change, negative = inhibition: at 57.5 µM (top of the series)
Summary of the method: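 Cells seeded at 5,000 per well were treated with compounds over a concentration series and loaded with oleic acid (400 uM, as added). Lipid droplet fluorescence (488 nm excitation, 500-530 nm channel) was read by laser-scanning cytometry and normalized to 20 uM Triacsin C.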

[5] = biological target: DNA repair nuclease/redox regulator APEX1 (Homo sapiens) (UniProt P27695); assay: qHTS Validation Assay for Inhibitors of the Human Apurinic/apyrimidinic Endonuclease 1 (APE1) (AID 1705;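 also: TAMRA fluorescence gain over two minutes as APE1 cuts a quenched THF abasic duplex; % is scaled to controls: 0 for no effect and ±100 for the full control effect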); details: purified APE1 endonuclease activity, fluorescence, titration; series mostly up to 57.1 µM
Summary of the method: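 Activity read as rising fluorescence (598 nm emission, 525 nm excitation) from incision of a TAMRA/BHQ-2 duplex carrying a THF abasic site (50 nM). Compound and enzyme sat 15 min at RT before substrate start; signal change between first and third 60-s reads.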

[6] = qHTS for differential inhibitors of proliferation of Plasmodium falciparum line 7G8 (AID 1815); details: Plasmodium falciparum 7G8 proliferation inhibition; series mostly up to 28.7 µM;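 also: parasite growth measured after three days of incubation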; also: potency is read from the fitted curve at half-maximal effect;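 as to activity change, negative = inhibition: plate controls were vehicle wells for no effect and reference inhibitor wells for full effect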
[7] = qHTS for differential inhibitors of proliferation of Plasmodium falciparum line GB4 (AID 1816); details: Potency: Plasmodium falciparum GB4 proliferation inhibition; series mostly up to 28.7 µM;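 also: parasite growth measured after 72 h incubation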; also: potency is read from the fitted curve at half-maximal effect;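 as to activity change, negative = inhibition: 0% = vehicle DMSO and -100% = reference inhibitor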
[8] = qHTS for differential inhibitors of proliferation of Plasmodium falciparum line 3D7 (AID 1876); also: potency is read from the fitted curve at half-maximal effect; details: P. falciparum 3D7 proliferation inhibition; series mostly up to 28.7 µM
[9] = qHTS for differential inhibitors of proliferation of Plasmodium falciparum line D10 (AID 1877); details: series mostly up to 28.7 µM;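 also: parasites grown with compound for 72 h before DNA staining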; also: potency is read from the fitted curve at half-maximal effect;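 as to activity change, negative = inhibition: plate controls were vehicle wells for no effect and reference inhibitor wells for full effect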
[10] = qHTS for differential inhibitors of proliferation of Plasmodium falciparum line Dd2 (AID 1882); details: Potency: Plasmodium falciparum Dd2 proliferation inhibition; series mostly up to 28.7 µM; also: nearly all actives have a fitted effect of over 65% in size; also: potency is read from the fitted curve at half-maximal effect;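 as to activity change, negative = inhibition: plate controls were DMSO vehicle for no effect and 0.29 µM artemisinin for full effect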
Summary of the method: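 SYBR Green DNA fluorescence (ex 485, em 535 nm) after overnight lysis quantifies parasite growth; compound exposure lasted 72 h at 37 C on infected red cells at 2.5% hematocrit, 0.3% parasitemia (final). Artemisinin 0.29 uM and vehicle wells define normalization.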

[11] = qHTS for differential inhibitors of proliferation of Plasmodium falciparum line W2 (AID 1883); details: Potency: Plasmodium falciparum W2 proliferation inhibition; series mostly up to 28.7 µM;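 also: parasites grown with compound for 72 h before lysis and staining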; also: potency is read from the fitted curve at half-maximal effect;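 as to activity change, negative = inhibition: 0% = vehicle wells and -100% = control inhibitor wells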
[12] = qHTS for differential inhibitors of proliferation of Plasmodium falciparum line HB3 (AID 1886); details: Potency: Plasmodium falciparum HB3 proliferation inhibition; series mostly up to 28.7 µM;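 also: parasites grown with compound for 72 h before SYBR Green readout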; also: potency is read from the fitted curve at half-maximal effect;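 as to activity change, negative = inhibition: plate controls were vehicle for no effect and reference inhibitor for full effect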
[13] = biological target: ATP-dependent DNA helicase Q1 (Homo sapiens) (UniProt P46063); assay: qHTS Validation Assay for Inhibitors of RecQ-Like Dna Helicase 1 (RECQ1) (AID 2353); details: recombinant RECQ1 helicase DNA unwinding assay; series mostly up to 25.6 µM;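 also: plate controls were DMSO vehicle for no effect and enzyme-free control for full effect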
Summary of the method: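 RECQ1T1 50 nM; forked duplex (20 bp + 30-nt ss tails) 200 nM, ATP 2 mM final; pH 8.0, 2 mM MgCl2, 2.5 ug/ml poly(dI-dC); 15 min compound preincubation; discontinuous kinetic read over 2 h at RT.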

[14] = qHTS Assay for Modulators of Human Peripheral Myelin Protein 22 (PMP22) Expression/Activity (AID 1967; active = well fitted curve in the direction sought with a large enough effect in the signal ratio; the % refers to the signal ratio;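 also: 0% = untreated cells and 100% end not stated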); details: Cell-based PMP22 reporter, dual-color luciferase ratio, mouse Pmp22 promoter in mouse Schwann cells; series mostly up to 115 µM
Summary of the method: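 Readout is the corrected green/red luminescence ratio after 24 h compound exposure, normalised to untreated cells (0%). Engineered MSC80 mouse Schwann cells express green luciferase from the mouse Pmp22 promoter and red luciferase from EF-alpha as internal control.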

[15] = biological target: Ferritin light chain (Equus caballus) (UniProt P02791); assay: qHTS Validation Assay for Identification of Novel General Anesthetics (AID 2323); details: horse apoferritin, anesthetic-site fluorescent probe displacement; series mostly up to 76.9 µM; also: % is scaled to controls: 0 for no effect and ±100 for the full control effect
Summary of the method: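 Competitive displacement of the profluorescent anesthetic 1-AMA (50% saturated, PBS) from 10 uM apoferritin, 10 min, room temperature. Activity is normalized 380/535 nm fluorescence; concentration-response fitted with a four-parameter Hill equation.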

[16] = biological target: RecQ-like DNA helicase BLM (Homo sapiens) (UniProt P54132); assay: qHTS Validation Assay for Inhibitors of Bloom's syndrome helicase (BLM) (AID 2364); details: BLM helicase DNA unwinding, fluorescence, in vitro; series mostly up to 57.1 µM;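 also: plate controls were DMSO vehicle for no effect and enzyme-free control for full effect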
Summary of the method: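 50 nM BLM preincubated 15 min at room temperature with compound in pH 8.0 Tris buffer containing 2.5 ug/ml poly(dI-dC); started with 200 nM TAMRA/BHQ-2 forked duplex and 2 mM ATP (final). Unwinding read as TAMRA fluorescence increase, two reads 2 h apart.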

[17] = Counterscreen for APE1 Inhibitors: Fluorescent Dye Displacement Validation Assay (AID 1707); details: fluorescent dye displacement from DNA; series mostly up to 57.1 µM;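 also: plate controls were ThO with dsDNA and no compound for no effect and ThO without dsDNA for full effect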
Summary of the method: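 Loss of Thiazole Orange fluorescence marks promiscuous DNA binders. The dye (250 nM) is mixed with 50 nM abasic-site dsDNA in pH7.5 Tris buffer containing MgCl2, then compounds are added and emission is read once.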

[18] = biological target: Endonuclease 4 (Escherichia coli (strain K12)) (UniProt P0A6C1); assay: Counterscreen for APE1 Inhibitors: qHTS Validation Assay for Inhibitors of Endonuclease IV (AID 1708); also: % is scaled to controls: 0 for no effect and ±100 for the full control effect; details: E. coli endonuclease IV, DNA cleavage fluorescence; series mostly up to 57.1 µM
Summary of the method: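 Conditions: 2 nM enzyme, 50 nM TAMRA/BHQ-2 substrate, pH 7.5 Tris buffer with 2 mM MgCl2, RT. Compound preincubation 15 min; readout three fluorescence reads 60 s apart, third-minus-first.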

[19] = measured here: cell count channel max response
[20] = measured here: lipid channel max response

Chain of DNA repair nuclease/redox regulator APEX1 (Homo sapiens) (P27695 whole entry, looked up): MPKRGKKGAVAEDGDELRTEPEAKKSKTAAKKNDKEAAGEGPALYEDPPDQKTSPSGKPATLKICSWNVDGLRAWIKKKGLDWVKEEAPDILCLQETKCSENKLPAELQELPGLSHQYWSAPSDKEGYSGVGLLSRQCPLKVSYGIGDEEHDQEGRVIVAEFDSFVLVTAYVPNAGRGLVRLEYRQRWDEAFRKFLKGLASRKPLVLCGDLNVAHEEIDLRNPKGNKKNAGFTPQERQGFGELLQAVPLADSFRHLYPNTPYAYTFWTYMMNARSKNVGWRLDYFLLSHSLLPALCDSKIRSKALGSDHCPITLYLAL
Chain of RecQ-like DNA helicase BLM (Homo sapiens) (P54132 whole entry, looked up): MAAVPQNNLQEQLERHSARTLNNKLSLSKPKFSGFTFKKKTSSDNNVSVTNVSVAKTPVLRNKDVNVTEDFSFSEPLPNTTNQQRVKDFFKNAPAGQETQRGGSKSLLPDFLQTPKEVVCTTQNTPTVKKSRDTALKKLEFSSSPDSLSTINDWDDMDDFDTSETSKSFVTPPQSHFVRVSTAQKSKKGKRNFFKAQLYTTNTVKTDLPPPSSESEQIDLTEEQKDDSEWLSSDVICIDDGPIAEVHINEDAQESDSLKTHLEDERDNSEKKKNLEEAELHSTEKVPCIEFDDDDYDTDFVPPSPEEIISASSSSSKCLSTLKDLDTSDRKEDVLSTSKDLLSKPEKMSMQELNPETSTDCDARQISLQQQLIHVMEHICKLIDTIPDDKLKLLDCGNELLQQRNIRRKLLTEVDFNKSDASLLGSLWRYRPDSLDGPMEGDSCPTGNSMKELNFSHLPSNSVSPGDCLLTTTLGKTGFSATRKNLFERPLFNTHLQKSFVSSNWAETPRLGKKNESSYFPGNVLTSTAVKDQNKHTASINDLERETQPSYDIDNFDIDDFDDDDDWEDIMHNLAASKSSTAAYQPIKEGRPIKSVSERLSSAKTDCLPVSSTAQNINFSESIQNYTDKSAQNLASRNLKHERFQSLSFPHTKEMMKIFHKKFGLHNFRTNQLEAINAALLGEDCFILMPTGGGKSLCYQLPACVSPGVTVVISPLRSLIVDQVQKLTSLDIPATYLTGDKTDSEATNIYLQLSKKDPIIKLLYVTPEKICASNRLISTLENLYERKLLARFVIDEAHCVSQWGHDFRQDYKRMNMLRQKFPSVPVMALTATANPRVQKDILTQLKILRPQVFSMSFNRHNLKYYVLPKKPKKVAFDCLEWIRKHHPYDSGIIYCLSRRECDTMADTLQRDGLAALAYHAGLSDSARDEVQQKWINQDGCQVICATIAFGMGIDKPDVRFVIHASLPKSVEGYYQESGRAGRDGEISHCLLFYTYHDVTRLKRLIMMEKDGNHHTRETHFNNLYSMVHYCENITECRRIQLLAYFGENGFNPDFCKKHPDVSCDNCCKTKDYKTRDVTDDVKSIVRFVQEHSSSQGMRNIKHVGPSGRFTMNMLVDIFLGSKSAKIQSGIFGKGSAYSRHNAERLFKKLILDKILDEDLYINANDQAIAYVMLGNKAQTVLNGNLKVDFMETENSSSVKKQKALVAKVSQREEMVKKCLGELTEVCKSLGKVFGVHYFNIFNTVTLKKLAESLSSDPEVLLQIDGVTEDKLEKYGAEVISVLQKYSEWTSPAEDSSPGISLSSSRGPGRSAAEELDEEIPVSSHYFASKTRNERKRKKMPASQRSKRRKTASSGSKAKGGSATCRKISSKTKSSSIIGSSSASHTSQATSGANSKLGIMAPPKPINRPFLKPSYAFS
Chain of ATP-dependent DNA helicase Q1 (Homo sapiens) (P46063 whole entry, looked up): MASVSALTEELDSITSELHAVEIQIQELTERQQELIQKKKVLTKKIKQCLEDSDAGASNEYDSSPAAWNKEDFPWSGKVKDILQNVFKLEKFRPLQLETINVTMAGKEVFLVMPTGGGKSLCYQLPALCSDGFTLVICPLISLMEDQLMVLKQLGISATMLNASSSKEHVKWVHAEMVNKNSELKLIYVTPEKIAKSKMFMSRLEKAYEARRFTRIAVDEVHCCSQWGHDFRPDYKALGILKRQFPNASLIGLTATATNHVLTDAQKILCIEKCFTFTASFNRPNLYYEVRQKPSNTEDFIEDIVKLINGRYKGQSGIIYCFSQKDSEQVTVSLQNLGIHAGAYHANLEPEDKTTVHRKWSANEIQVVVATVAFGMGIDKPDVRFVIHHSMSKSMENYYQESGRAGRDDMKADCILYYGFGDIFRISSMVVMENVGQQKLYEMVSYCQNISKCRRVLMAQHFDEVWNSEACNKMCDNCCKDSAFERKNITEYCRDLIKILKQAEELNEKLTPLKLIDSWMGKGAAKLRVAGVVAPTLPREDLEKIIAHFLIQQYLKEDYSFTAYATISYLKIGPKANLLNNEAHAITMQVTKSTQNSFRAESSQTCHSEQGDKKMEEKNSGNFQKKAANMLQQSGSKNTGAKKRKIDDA
Chain of Ferritin light chain (Equus caballus) (P02791 2-175 limits assumed): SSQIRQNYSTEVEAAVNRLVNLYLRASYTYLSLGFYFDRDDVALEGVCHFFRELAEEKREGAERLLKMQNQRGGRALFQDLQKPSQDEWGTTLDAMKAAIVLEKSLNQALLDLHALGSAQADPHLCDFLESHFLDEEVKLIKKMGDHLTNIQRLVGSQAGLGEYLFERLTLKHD

Cc1cn([C@H]2C[C@H](N=[N+]=[N-])[C@@H](CO)O2)c(=O)[nH]c1=O
inactive: outcome [1] | Potency [2] | Potency [3]

Cc1cn([C@H]2C=C[C@@H](CO)O2)c(=O)[nH]c1=O
-8.91%: max response [4, 20]
inactive: activity change, negative = inhibition [4] 1.52% | Potency [5] | Potency [6] | Potency [7] | Potency [8] | Potency [9] | Potency [10] | Potency [11] | Potency [12] | Potency [13] | outcome [1] | Potency [2] | Potency [3]
-10.8%: max response [4, 19]

CC#C[C@]1(O)CC[C@H]2[C@@H]3CCC4=CC(=O)CCC4=C3[C@@H](c3ccc(N(C)C)cc3)C[C@@]21C
inactive: outcome [1] | Potency [2]
active: Potency [3] 11700 nM

CN1C2CCC1CC(OC(=O)C(CO)c1ccccc1)C2 (stereo unspecified)
inactive: Potency [5] | Potency [8] | Potency [9] | Potency [12] | Potency [14] | Potency [15] | Potency [13] | outcome [1] | Potency [2] | Potency [3]

CCCCc1oc2ccccc2c1C(=O)c1cc(I)c(OCCN(CC)CC)c(I)c1
inactive: activity change, negative = inhibition [4] -1.96% | Potency [5] | Potency [13] | outcome [1] | Potency [2]
1.02%: max response [4, 20]
active: Potency [6] 2820 nM | Potency [7] 2510 nM | Potency [8] 2820 nM | Potency [9] 7080 nM | Potency [10] 6310 nM | Potency [11] 2240 nM | Potency [12] 3980 nM | Potency [3] 13100 nM
0.489%: max response [4, 19]

COc1cc2nc(N(C)CCCNC(=O)C3CCCO3)nc(N)c2cc1OC (stereo unspecified)
inactive: activity change, negative = inhibition [4] 3.93% | outcome [1] | Potency [2] | Potency [3]
20.8%: max response [4, 20]
5.38%: max response [4, 19]

Clc1ccc2nsnc2c1NC1=NCCN1
inactive: outcome [1] | Potency [2] | Potency [3]

CC(C)C(=O)Nc1ccc([N+](=O)[O-])c(C(F)(F)F)c1
inactive: Potency [5] | Potency [10] | Potency [13] | Potency [16] | outcome [1] | Potency [2] | Potency [3]

COc1ccccc1OCCNCC(O)COc1cccc2[nH]c3ccccc3c12 (stereo unspecified)
5.72%: max response [4, 19]
inactive: activity change, negative = inhibition [4] 6.43% | outcome [1] | Potency [2]
13%: max response [4, 20]

Cc1cc(C(C)(C)C)cc(C)c1CC1=NCCN1
inactive: Potency [5] | Potency [17] | Potency [13] | outcome [1] | Potency [2] | Potency [3]

COc1cc2nc(N3CCN(C(=O)C4COc5ccccc5O4)CC3)nc(N)c2cc1OC (stereo unspecified)
active: Potency [6] 2240 nM | Potency [7] 3160 nM | Potency [8] 2820 nM | Potency [9] 2510 nM | Potency [10] 11200 nM | Potency [11] 1120 nM | Potency [12] 2820 nM
inactive: Potency [5] | Potency [17] | Potency [18] | Potency [13] | Potency [16] | outcome [1] | Potency [2]

O=c1[nH]cc(F)c(=O)[nH]1
12.8% and 58.3%: max response [4, 20]
3.09% and 58.9%: max response [4, 19]
inactive: activity change, negative = inhibition [4] 6.92% and -0.382% | Potency [5] | Potency [13] | Potency [16] | outcome [1] | Potency [2] | Potency [3]
